Source: PubChem (The Scripps Research Institute Molecular Screening Center)
Sampled rows, rich in hits. Any-hit rate of the full collection: about 2.3%.
PLCg1 inh – PLC-gamma1 (human) inhibition, primary screen; 0.84% of 370,000 active; AID 720700; P19174; purified PLC-gamma1, fluorogenic substrate, fluorescence; inhibition, % at 12.2 µM
UHRF1 MBD2 ctr – UHRF1 methyl-DNA binding inhibition; inhibition, % at 4.4 µM; 0.75% of 370,000 active; UHRF1 binding to methylated oligo, TR-FRET; in the data active = inhibition above about 21%;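 note: UHRF1 SRA domain binding a hemimethylated CpG hairpin DNA probe; 0% = median of test compound wells and 100% = reference inhibitor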
PLC-beta3 inh – blocks human PLC-beta3 enzyme activity; Q01970; Purified PLC-beta3, fluorogenic substrate, fluorescence; inhibition, % at 12.2 µM; 0.18% of 370,000 active; in the data active = inhibition above about 11%;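 note: 0% = median of compound wells on plate and 100% = full blocker control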
MBD2 DNA inh – MBD2-methylated oligo binding inhibition | TR-FRET, MBD2 binding to methylated oligonucleotide | inhibition, % at 4.4 µM | 0.31% of 370,000 active | AID 686964; in the data active = inhibition above about 13%
Target sequence (Q9UBB5 whole entry, looked up): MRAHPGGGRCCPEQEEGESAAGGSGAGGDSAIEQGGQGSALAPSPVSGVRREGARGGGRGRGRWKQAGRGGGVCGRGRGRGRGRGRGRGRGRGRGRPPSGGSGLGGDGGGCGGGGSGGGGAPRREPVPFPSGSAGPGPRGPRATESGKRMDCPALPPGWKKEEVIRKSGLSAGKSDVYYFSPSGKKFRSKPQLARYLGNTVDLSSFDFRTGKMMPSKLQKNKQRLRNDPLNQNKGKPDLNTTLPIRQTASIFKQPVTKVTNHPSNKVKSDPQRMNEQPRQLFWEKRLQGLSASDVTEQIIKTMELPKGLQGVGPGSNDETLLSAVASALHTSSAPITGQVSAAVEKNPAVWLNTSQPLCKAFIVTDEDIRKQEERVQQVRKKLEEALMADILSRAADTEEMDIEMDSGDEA
LEDGF integ inh – blocks HIV-1 LEDGF/p75-dependent DNA integration; TR-FRET IN-LEDGF/p75 DNA integration, Eu/Cy5; inhibition, % at 3.7 µM; 0.64% of 370,000 active; AID 743269;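 active = inhibition above the screen-wide mean plus 3 SD, cut at about 13% in these data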;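 note: signal is the Cy5 over europium emission ratio at 671 and 618 nm; 0% = plate median of compound wells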
PLCgamma1 ctr – PLC-gamma1 inhibition, counter-screen for PLC-beta3 hits | purified PLC-gamma1, fluorogenic substrate, fluorescence | inhibition, % at 12.3 µM | shares compounds with PLCg1 inh | 3.1% of 3,300 active
PLCbeta3 conf – confirmation of human PLC-beta3 inhibitors | shares compounds with PLCg1 inh | purified PLC-beta3, fluorogenic substrate fluorescence | inhibition, % at 12.3 µM | 1% of 3,300 active | AID 743261; in the data active = inhibition above about 11%
An asterisk follows results filed as active; nt = no result given. Cut-off read from the data, not from the text of the source, unless noted: active = inhibition above about 9.5%; inactive = the rest.

SMILES | PLCg1 inh | UHRF1 MBD2 ctr | PLC-beta3 inh | MBD2 DNA inh | LEDGF integ inh | PLCgamma1 ctr | PLCbeta3 conf
Cc1ccc(-c2nc(C3CCCN(S(=O)(=O)c4cccs4)C3)no2)cc1 (centres undefined) | 0.9 | -0.7 | -4.1 | 1.1 | 0.4 | nt | nt
COc1cccc(CNC(=O)[C@@H]2CCCN2C(=O)[C@H]2CCCCN2)c1 | 17.9* | 0.0 | 6.8 | -2.2 | 2.8 | -4.2 | -0.5
CCn1c(=O)n(CC(=O)N2CCN(C(C)=O)CC2)c(=O)c2ccccc21 | -1.4 | -4.0 | -2.2 | -6.8 | -1.0 | nt | nt
CCOc1ccc(/C=C2\CCC(C3CCCC3)C2=O)cc1 (centres undefined) | 9.9* | 6.6 | -6.3 | 3.5 | -2.0 | -8.5 | -4.8
COc1ccnc2c1c(=O)n(Cc1ccc(Cl)cc1Cl)c(=O)n2C | 9.8* | -2.4 | -3.8 | 4.8 | -1.1 | -13.6 | -9.1
COc1cccc(C2(O)CCN(C(=O)C3CCC3)CC2)c1 | 11.8* | 2.7 | 6.0 | -3.6 | 1.1 | -0.7 | 6.9
CN(CCNC(=O)C1CCN(S(=O)(=O)c2cnc[nH]2)CC1)Cc1ccccc1 | 12.4* | -0.5 | 1.0 | -4.8 | -0.4 | 8.1 | 9.4
COc1cc2[nH]c(=O)n(CCCCCC(=O)NC3CCCC3)c(=O)c2cc1OC | 10.3* | 6.2 | -4.7 | 3.4 | -3.2 | -0.4 | -5.6
O=C(Nc1cccc(C(=O)O)c1)/C(=C/c1cccc([N+](=O)[O-])c1)NC(=O)c1cccc(Br)c1 | 1.6 | -1.3 | -4.4 | -0.9 | -2.0 | nt | nt
O=C(OC12CCCN(C1)/C(=C/c1ccncc1)C2)c1cccc(F)c1 (centres undefined) | -10.1 | -2.9 | -9.0 | -4.0 | -4.2 | nt | nt
O=C(O)c1cccc(-n2cccc2/C=C2\NC(=O)N(Cc3ccc(F)cc3)C2=O)c1 | -0.7 | 9.4 | -2.2 | 1.1 | 1.9 | nt | nt
Cc1ccc(C(=O)NC2CCC(C)CC2)s1 (centres undefined) | 0.9 | -1.7 | -8.0 | -3.2 | -3.2 | nt | nt
CCCCOCCCNC(=O)C[C@H]1C(=O)N(CCCOC)C2=CCCCC[C@]21C(=O)OC | -0.9 | 0.4 | 1.7 | 2.4 | -2.4 | nt | nt
C[C@@H]1/C=C/CC(=O)N[C@H](c2ccc3ccccc3c2)[C@H](C)/C=C/CC(=O)N[C@@H]1c1ccc2ccccc2c1 | -6.3 | 2.1 | -8.9 | 4.0 | -0.7 | nt | nt
CCN(CC)C(=O)CSc1nc2ccccc2c(=O)n1-c1cccc(OC)c1 | 10.4* | 3.6 | 3.9 | 2.6 | 1.9 | -8.2 | -3.0
CCN(CC)S(=O)(=O)c1ccc(C(C)NCC(=O)Nc2ccccc2C(=O)NC2CC2)cc1 (centres undefined) | 10.2* | 1.6 | -4.5 | -2.2 | 1.5 | -0.5 | -0.9
O=C(/C=C(/c1ccc(Cl)cc1)n1cncn1)c1ccccc1 | 7.0 | -0.3 | 11.2* | 0.9 | 7.9 | -4.3 | 0.2
CN1CCN(C(=S)Nc2ccc(Cl)cc2Cl)CC1 | 10.4* | -1.1 | 2.4 | -0.3 | -3.5 | -0.4 | 2.8
C=CCNC(=S)N/N=C/c1ccc(C)c([N+](=O)[O-])c1 | 0.1 | 5.1 | -1.5 | 1.8 | -1.3 | nt | nt
Cc1nn(-c2ccc(Cl)cc2Cl)c(=O)c2ccccc12 | 3.3 | -4.7 | 1.4 | 4.3 | -3.1 | nt | nt
COc1ccc(C(=O)C2CCCN(C(=O)CSC)C2)cc1OC (centres undefined) | 14.0* | 4.2 | 7.8 | -3.3 | 5.6 | -2.7 | -0.2
COC(=O)c1ccccc1NN=Nc1ccccc1[N+](=O)[O-] | 1.8 | 0.3 | 13.5* | 0.2 | 2.4 | -3.4 | -0.2
Cc1cc(F)cc(-c2cc(C(=O)NCc3cccc(Cl)c3)[nH]n2)c1 | 10.2* | 2.7 | 2.0 | -8.1 | 3.9 | -5.0 | -5.6
O=C(O)/C=C/C(=O)NCCc1ccc(Cl)cc1 | -1.3 | 2.7 | -9.6 | -1.7 | -2.3 | nt | nt
CCCC1CCC2(CCC(=O)N2CCSc2ccccc2)CC1 (centres undefined) | 3.7 | -2.0 | 4.4 | -5.1 | 6.0 | nt | nt
SMILES | PLCg1 inh | UHRF1 MBD2 ctr | PLC-beta3 inh | MBD2 DNA inh | LEDGF integ inh | PLCgamma1 ctr | PLCbeta3 conf
COc1ccc(CCC(=O)N2CCN(c3cccc(C)c3C)CC2)cc1 | -0.9 | 0.8 | -8.2 | 1.3 | 0.7 | nt | nt
COC(=O)[C@]12C[C@H](CC(=O)NCCCN3CCCC3=O)C(=O)N(CCC3=CCCCC3)C1=C[C@H](C(C)C)O[C@@H]2C1CC1 | 0.5 | -2.4 | 2.9 | -1.6 | 5.0 | nt | nt
O=C(CCSc1ccccc1)NC1CCCCCC1 | -1.9 | 0.5 | -1.5 | 1.6 | -2.1 | nt | nt
COc1ccc(CN(C)CC(=O)Nc2ccc(Cl)cc2C(F)(F)F)c(OC)c1 | 12.6* | 4.0 | -0.6 | 7.8 | 5.7 | -1.8 | 1.5
COc1ccc(CN2C3=NC(c4ccccc4)CC(=O)N3/C(=C\c3ccccc3)C2c2ccccc2)c(OC)c1 (centres undefined) | -1.7 | 0.2 | -2.5 | 1.2 | -5.9 | nt | nt
COc1cc(C)ccc1C(=O)N1CCC(Oc2cccnc2)CC1 | 1.1 | -1.4 | -1.5 | 4.3 | -2.8 | nt | nt
COc1ccc(CNCC(O)COc2ccc(C(C)(C)c3ccccc3)cc2)cc1 (centres undefined) | 10.9* | 4.5 | -0.8 | 4.5 | 5.8 | -2.4 | -2.8
COc1ccc(C(=O)N2CCCC(c3cc(C(=O)NCc4ccc(F)cc4)no3)C2)cc1 (centres undefined) | 9.7* | 1.6 | 5.5 | -1.8 | 1.4 | -6.8 | -0.9
O=c1cc(-c2ccccc2)nc(SCCOc2ccccc2Cl)[nH]1 | 11.6* | 1.2 | 0.2 | -7.5 | 0.4 | -2.8 | -10.3
COc1ccc(OC)c(NC(=O)C2CC(=O)N(c3ccc(Br)cc3)C2)c1 (centres undefined) | 0.0 | -1.7 | -0.1 | -0.1 | 2.5 | nt | nt
Fc1cccc(CSc2ncnc3c2oc2ccccc23)c1 | 8.2 | 2.3 | 5.5 | 4.1 | 2.5 | nt | nt
Nc1cc(N)c2c(c1)C(=O)c1ccccc1-2 | 9.8* | -17.7 | 7.1 | -23.4 | -3.8 | -3.0 | 3.2
Cc1cccc(-c2nc3ccccc3c(=O)n2NC(=O)/C=C/c2ccc([N+](=O)[O-])cc2)c1 | 1.5 | -0.3 | 1.8 | -2.9 | 1.6 | nt | nt
COc1ccc(NC(=O)c2cc(-c3cc(F)ccc3OCC3CCCO3)n[nH]2)cc1OC (centres undefined) | 12.1* | -1.0 | 2.6 | -1.2 | 3.7 | -1.6 | 0.3
Cc1noc(C)c1S(=O)(=O)Nc1ccc2c(c1)C(=O)N([C@H](C)CO)C[C@H](C)[C@H](CN(C)C(=O)NC(C)C)OCCCC[C@@H](C)O2 | 10.9* | 0.0 | 7.8 | -8.9 | 3.1 | -0.6 | -0.3
CC(=O)Oc1ccc(/C=N/NS(=O)(=O)c2ccccc2)cc1 | 9.2 | 3.9 | 11.2* | 1.8 | -0.2 | -1.5 | -0.2
COC(=O)c1cccc(NC(=O)Nc2ccc(Cl)cc2Cl)c1 | 9.9* | 3.1 | 1.7 | -5.4 | 0.5 | 7.1 | 3.6
CN(C)CCCN(CCCN(C)C)C(=S)Nc1ccc(S(=O)(=O)N2CCOCC2)cc1 | 10.6* | -0.6 | -3.7 | -2.5 | 6.7 | 1.1 | -6.2
C=CCN1[C@H](CO)[C@H](c2ccccc2)[C@@H]1C#N | -0.8 | 0.9 | 1.2 | 0.1 | -3.0 | nt | nt
